# Assay results from PubChem BioAssay (NCATS).
# Values joined by “and” are separate entries in the source; they are usually repeats but may differ in a detail not shown here. Identical values can stand only once. Inconclusive results are not listed. Active and inactive are the calls of the source. Unless noted, calls follow the shape of the dose curve; as a rule, active = well fitted curve in the direction sought with a large enough effect; inconclusive = small, poorly fitted or top-dose-only effect, or another doubt; inactive = no such curve, though single readings can be large; an effect the other way counts as inactive or inconclusive.
# How the values were obtained:
# [1] = Primary qHTS for inhibitors of nuclear receptor binding SET domain protein 2 (NSD2) in an isogenic RCH-ACV NSD2 p.E1099K mutant (9B) (AID 1645876); also: potency is read from the fitted curve at half-maximal effect; nearly all actives have a fitted effect of over 70% in size
# [2] = Primary qHTS for inhibitors of nuclear receptor binding SET domain protein 2 (NSD2) in an RCH-ACV wild type WT cells (2C) (AID 1645877); also: potency is read from the fitted curve at half-maximal effect; nearly all actives have a fitted effect of over 70% in size
# [3] = molecular target: N-terminal Xaa-Pro-Lys N-methyltransferase 1 (Homo sapiens) (UniProt Q9BV86); assay: Confirmatory qHTS for Inhibitors of N-terminal methyltransferase 1 (NTMT1): MTaseGlo Assay (AID 1645874); also: potency is read from the fitted curve at half-maximal effect; nearly all actives have a fitted effect of over 65% in size
# Procedure, shortened: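 Luminescent MTase-Glo read-out of SAH. 125 nM NTMT1, 100 uM SAM, 1 uM SPKRIA substrate, 30 min RT reaction after 15 min compound preincubation. Normalized to no-enzyme and DMSO controls; Hill fit.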
# [4] = molecular target: Catechol O-methyltransferase (Homo sapiens) (UniProt P21964); assay: Confirmatory Screen for Target Class Profiling of Small Molecule Inhibitors of Methyltransferases (AID 1745852; calls by dose curve; as to activity change, negative = inhibition: % is scaled to controls: 0 for no effect and ±100 for the full control effect); settings: MTase-Glo luminescence, SAH detection, recombinant enzyme; measured here: COMT max response; stronger effect = lower value
# [5] = molecular target: Guanidinoacetate N-methyltransferase (Homo sapiens) (UniProt Q14353); assay: as above; settings: MTase-Glo luminescence, SAH detection, recombinant enzyme; activity change, negative = inhibition: at 57.3 µM (top of the series) unless noted
# [6] = molecular target: Nicotinamide N-methyltransferase (Homo sapiens) (UniProt P40261); assay: as above; settings: MTase-Glo luminescence, SAH detection, recombinant enzyme; measured here: NNMT max response; stronger effect = lower value
# [7] = molecular target: Phenylethanolamine N-methyltransferase (Homo sapiens) (UniProt P11086); assay: as above; settings: MTase-Glo luminescence, SAH detection, recombinant enzyme; measured here: PNMT max response; stronger effect = lower value
# [8] = molecular target: Glutathione peroxidase 1 (Homo sapiens) (UniProt P07203); assay: Primary qHTS Assay for Inhibitors of Recombinant Selenoprotein Glutathione Peroxidase 1 (GPX1) (AID 1845191); also: nearly all actives have a fitted effect of over 65% in size
# Procedure, shortened: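 Recombinant GPX1 (10 nM final) was preincubated with compound for 30 min at room temperature, then reacted with 1 mM GSH, 0.5 mM CHP, 0.5 mM NADPH and 100 nM glutathione reductase; NADPH fluorescence (340/450 nm) was read at 0 and 15 min.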
# [9] = molecular target: Phospholipid hydroperoxide glutathione peroxidase GPX4 (Homo sapiens) (UniProt P36969); assay: Primary qHTS Assay for Inhibitors of Recombinant Selenoprotein Glutathione Peroxidase 4 (GPX4) (AID 1845192); also: % is scaled to controls: 0 for no effect and ±100 for the full control effect; nearly all actives have a fitted effect of over 65% in size
# Procedure, shortened: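 GR-coupled readout: 100 nM GR, 1 mM GSH, 0.5 mM NADPH; NADPH fluorescence (ex 340/em 450 nm) read at t=0 and after 15 min RT. GPX4 200 nM, preincubated 30 min with compound; substrate 0.5 mM CHP.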
# [10] = qHTS drug screen for cell cycle checkpoint inhibitors in PARPi-resistant BRCA-mutant ovarian cancer cell lines. (AID 1963452; calls by dose curve); settings: PEO1/OlaR viability, CellTiter-Glo luminescence, 96 h, stronger effect = lower value
# Procedure, shortened: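 PEO1, PEO4 and PEO1/OlaR ovarian cancer cells, 600 per well, exposed 96 h at 37C to a dilution series. Viability read by CellTiter-Glo luminescence, normalized to DMSO and empty wells; activity summarized as Z-AUC.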
# [11] = NCATS anti-infectives library activity on HEK293 viability as a counter-qHTS vs the C. elegans viability qHTS (AID 1745854);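 also: HEK293 cells exposed to compounds for 24 hr before the viability read; % is scaled to controls: 0 for no effect and ±100 for the full control effect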
# Procedure, shortened: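 Cytotoxicity in human HEK293 cells is measured by ATP-dependent CellTiter-Glo luminescence following a 24 hr incubation with titrated library compounds at 37C. Top final concentration is 41.7 uM.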
# [12] = NCATS anti-infectives library activity on the primary C. elegans qHTS viability assay (AID 1745855; calls by dose curve; also: potency is read from the fitted curve at half-maximal effect)
# Procedure, shortened: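 Viability is taken from GFP fluorescence of PE254-GFP-FLuc C. elegans imaged by laser cytometry over 7 days. Ten L1 worms per well grow at 21 °C on TOP10 E. coli capsules with titrated compound; levamisole marks toxicity.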
# [13] = measured here: PEO1 parental Z-AUC
# Glutathione peroxidase 1 (Homo sapiens), sequence (P07203 whole entry, looked up): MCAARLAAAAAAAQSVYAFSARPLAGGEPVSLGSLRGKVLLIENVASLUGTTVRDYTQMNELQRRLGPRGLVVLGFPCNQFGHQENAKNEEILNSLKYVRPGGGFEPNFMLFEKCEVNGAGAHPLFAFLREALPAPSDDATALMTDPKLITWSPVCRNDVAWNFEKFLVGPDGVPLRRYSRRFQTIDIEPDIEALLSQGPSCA
# Nicotinamide N-methyltransferase (Homo sapiens), sequence (P40261 whole entry, looked up): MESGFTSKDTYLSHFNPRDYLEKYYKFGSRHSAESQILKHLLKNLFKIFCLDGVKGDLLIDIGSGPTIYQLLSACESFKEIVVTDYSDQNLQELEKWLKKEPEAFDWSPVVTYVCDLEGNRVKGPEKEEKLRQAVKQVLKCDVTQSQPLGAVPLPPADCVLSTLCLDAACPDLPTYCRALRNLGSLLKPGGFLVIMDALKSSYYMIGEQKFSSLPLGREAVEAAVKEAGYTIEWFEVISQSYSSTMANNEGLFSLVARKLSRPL
# Phenylethanolamine N-methyltransferase (Homo sapiens), sequence (P11086 whole entry, looked up): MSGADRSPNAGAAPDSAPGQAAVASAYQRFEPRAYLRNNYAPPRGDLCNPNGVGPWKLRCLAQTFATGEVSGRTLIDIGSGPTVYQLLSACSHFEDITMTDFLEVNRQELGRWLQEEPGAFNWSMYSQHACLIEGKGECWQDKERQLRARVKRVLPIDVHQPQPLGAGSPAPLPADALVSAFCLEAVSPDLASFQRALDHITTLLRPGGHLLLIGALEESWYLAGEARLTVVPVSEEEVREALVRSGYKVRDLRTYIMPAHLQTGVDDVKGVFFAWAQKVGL
# Catechol O-methyltransferase (Homo sapiens), sequence (P21964 whole entry, looked up): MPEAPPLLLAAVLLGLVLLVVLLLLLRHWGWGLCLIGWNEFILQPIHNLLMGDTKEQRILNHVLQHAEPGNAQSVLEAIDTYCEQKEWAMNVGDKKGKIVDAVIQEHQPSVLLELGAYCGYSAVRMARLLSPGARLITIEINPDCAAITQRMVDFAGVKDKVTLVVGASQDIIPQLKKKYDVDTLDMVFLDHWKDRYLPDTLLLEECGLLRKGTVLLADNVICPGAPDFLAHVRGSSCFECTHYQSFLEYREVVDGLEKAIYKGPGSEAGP
# N-terminal Xaa-Pro-Lys N-methyltransferase 1 (Homo sapiens), sequence (Q9BV86 whole entry, looked up): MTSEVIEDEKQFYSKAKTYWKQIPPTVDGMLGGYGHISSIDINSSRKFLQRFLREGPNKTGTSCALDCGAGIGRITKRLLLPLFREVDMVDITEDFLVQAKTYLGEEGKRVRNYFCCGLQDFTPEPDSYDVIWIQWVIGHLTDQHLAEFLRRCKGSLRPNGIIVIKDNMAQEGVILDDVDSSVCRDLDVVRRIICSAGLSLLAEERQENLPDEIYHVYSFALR
# Phospholipid hydroperoxide glutathione peroxidase GPX4 (Homo sapiens), sequence (P36969 whole entry, looked up): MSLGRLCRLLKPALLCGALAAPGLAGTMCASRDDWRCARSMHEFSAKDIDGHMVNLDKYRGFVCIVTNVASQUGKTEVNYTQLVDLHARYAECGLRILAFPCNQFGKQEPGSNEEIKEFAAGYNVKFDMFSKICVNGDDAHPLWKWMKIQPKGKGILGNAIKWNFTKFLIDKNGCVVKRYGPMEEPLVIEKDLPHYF
smiles,measurement,setting,value
O=C1N=C(O)S/C1=C\c1ccc2nccnc2c1,Potency,[1],18.4 µM (active)
same,Potency,[2],20.6 µM (active)
O=C(Nc1noc2ccccc12)c1ccc(F)cc1,Potency,[3],39.8 µM (active)
Cc1ccc(/C=C/c2nc3ccccc3[nH]2)cc1,Potency,[3],6.49 µM (active)
CCCS(=O)(=O)c1nc(NC2CC2)cc(-c2ccc3c(ccn3C3CC(C)(C)NC(C)(C)C3)c2)n1,Potency,[1],2.48 µM (active)
same,Potency,[2],2.21 µM (active)
same,activity,[4],-4.11%
same,"activity change, negative = inhibition",[5],1.84% [at 19.1 µM]
same,activity,[6],-12%
same,activity,[7],-6.24%
same,Potency,[8],inactive
same,Potency,[9],inactive
same,Z-AUC,[10],-1.38 (inactive)
same,Z-AUC,[10]; [13],-1.22
same,Z-AUC,[10]; measured here: PEO4 Z-AUC,-1.57
O=C1Nc2ccccc2/C1=C/c1cc(O)ccc1O,Potency,[1],16.4 µM (active)
same,Potency,[2],18.4 µM (active)
same,activity,[4],-4.65%
same,"activity change, negative = inhibition",[5],-0.984%
same,activity,[6],-18.3%
same,activity,[7],-2.66%
same,Potency,[8],inactive
CC(=O)O/N=C1/C(c2c(O)[nH]c3cc(Br)ccc23)=Nc2ccccc21,Potency,[1],1.84 µM (active) and 2.09 µM (active)
same,Potency,[2],2.06 µM (active) and 2.09 µM (active)
same,outcome,[11],inactive
same,Potency,[12],20.5 µM (active)
same,Potency,[8],inactive
same,Z-AUC,[10],-1.48 (inactive)
same,Z-AUC,[10]; [13],0.461
same,Z-AUC,[10]; measured here: PEO4 Z-AUC,-0.699
